PubChem BioAssay (EPA / NIEHS)
Active and inactive are the calls of the source. How the source made its calls: active means hit-call score of the fitted dose curve at least 0.9, where 1 is the maximum; inactive means score below 0.9.

read-out: Tumor necrosis factor receptor superfamily member 6 (Homo sapiens) (UniProt P25445); test: LTEA_HepaRG_FAS: Life Technologies and Expression Analysis (LTEA) Assay for Fas cell surface death receptor (FAS) using HepaRG (AID 2283447); conditions: mRNA level, 48 h; actives raise or lower the signal
Procedure, shortened: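 Differentiated human HepaRG cells, pre-cultured 48 h, were exposed in duplicate for 48 h to 8-point half-log concentrations (top 100 uM, 0.5% DMSO) in serum-free induction medium; FAS mRNA measured by qRT-PCR, normalized to ACTB/GAPDH/POLR2A, bidirectional fit versus DMSO.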

Q: `Cc1occc(=O)c1O` was tested. Which outcome did it give?
A: inactive

Q: How did the outcome turn out when `CC(=O)OC1CC(C)OC(C)O1` (configuration not stated) was run?
A: inactive

Q: For `CCCC[C@H]1CN(CC2CCOCC2)C(=O)OC12CCN(C1(C)CCN(C(=O)c3c(C)ncnc3C)CC1)CC2`, which outcome is on record?
A: inactive

Q: For `O=C(N[C@@H](c1ccccc1)[C@@H]1CCCCN1)c1cccc(C(F)(F)F)c1Cl`, which outcome is on record?
A: inactive

Q: How did the outcome turn out when `CC(C)NCC(O)c1ccc(O)c(O)c1` (configuration not stated) was run?
A: inactive

Q: For `C#CC(O)C(CC)CCCC` (configuration not stated), which outcome is on record?
A: inactive

Q: With `CC(COCC(C)OC(=O)c1ccccc1)OC(=O)c1ccccc1` (configuration not stated) as the molecule, how does the outcome read?
A: inactive

Q: How did the outcome turn out when `NC1CCCCC1` was run?
A: inactive

Q: With `O=C(O)CC(O)(CC(=O)O)C(=O)O` as the molecule, how does the outcome read?
A: inactive

Q: `COC(=O)CCC(=O)OC` was tested. Which outcome did it give?
A: inactive

Q: Which outcome does the source give for `CC(N)=O` here?
A: inactive

Q: `O=C(O)c1cccnc1` was tested. Which outcome did it give?
A: inactive

Q: Which outcome does the source give for `CCCC(=O)O` here?
A: inactive

Q: For `CCc1cc(C2=C(C(=O)O)N(c3ccccc3C(F)(F)F)S(=O)(=O)c3ccccc32)cc2c1OCO2`, which AC50 is on record?
A: 50 µM (active)

Q: `COC(=O)[C@H]1[C@H]2C[C@@H]3c4[nH]c5cc(OC)ccc5c4CCN3C[C@H]2C[C@@H](OC(=O)c2cc(OC)c(OC)c(OC)c2)[C@@H]1OC` was tested. Which outcome did it give?
A: inactive

Q: For `O=NO`, which outcome is on record?
A: inactive

Q: For `CCOCCOCCO`, which outcome is on record?
A: inactive

Q: For `CS(=O)(=O)c1ccc([C@@H](C[C@H]2CCC(=O)C2)C(=O)Nc2cnccn2)cc1Cl`, which AC50 is on record?
A: 24.4 µM (active)

Q: For `OCC(CO)n1cnc(-c2ccc(F)cc2)c1-c1ccnc(Oc2ccccc2)n1`, which outcome is on record?
A: inactive

Q: With `O=C(NS(=O)(=O)/C=C/c1cccs1)c1ccc(F)cc1Br` as the molecule, how does the outcome read?
A: inactive

Q: How did the outcome turn out when `CC(C)(C)c1ccccc1` was run?
A: inactive

Q: For `Cc1ccc(-c2cc(C(F)(F)F)nn2-c2ccc(S(N)(=O)=O)cc2)cc1`, which AC50 is on record?
A: 84.5 µM (active)
